Source: PMC7862700, “An all-to-all approach to the identification of sequence-specific readers for epigenetic DNA modifications on cytosine”

What was measured:
Experiment in all cases: DAPPL (digital affinity profiling via proximity ligation, sequencing); 10 mM Tris-HCl pH 7.5, 50 mM NaCl, 1 mM DTT, 4% glycerol, room temperature, 30 min; GST-TFs on glutathione beads, 16-mer random dsDNA library, 0.1% formaldehyde crosslink after washing; high values mean tight binding
[1] = target: T1, FLI1 (Homo sapiens, UniProt Q01543 1-452); details: protein: recombinant; tags: N-terminal GST; dsDNA, one strand shown
T1 sequence: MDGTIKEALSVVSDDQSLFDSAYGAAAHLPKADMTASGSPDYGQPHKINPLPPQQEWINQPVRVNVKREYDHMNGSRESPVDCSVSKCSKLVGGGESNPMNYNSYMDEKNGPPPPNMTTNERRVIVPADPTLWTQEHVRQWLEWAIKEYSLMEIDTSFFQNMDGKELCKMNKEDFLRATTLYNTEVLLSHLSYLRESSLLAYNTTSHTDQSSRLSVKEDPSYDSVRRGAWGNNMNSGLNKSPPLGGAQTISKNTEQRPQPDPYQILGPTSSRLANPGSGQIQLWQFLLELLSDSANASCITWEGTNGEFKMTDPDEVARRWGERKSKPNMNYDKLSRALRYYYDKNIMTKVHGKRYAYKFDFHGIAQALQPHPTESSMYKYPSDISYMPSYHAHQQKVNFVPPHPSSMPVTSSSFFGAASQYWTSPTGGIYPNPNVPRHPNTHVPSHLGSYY
Procedure, shortened: (§1)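 After expression in yeast as GST fusions, human transcription factors were bound to glutathione beads, DNA-barcoded and mixed with a tag-only sample. The pools were incubated with 200 nmole of a 16-mer random double-stranded DNA library in Tris/NaCl/DTT/glycerol buffer (30 min, room temperature), washed and crosslinked with 0.1% formaldehyde. Proximity ligation with BsaI/T4 ligase ran for 1 h at 37 °C, before PCR amplification and sequencing on an Illumina NextSeq500. Binding signal is a hexamer's read frequency for a factor divided by its frequency for the tag-only sample.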

[2] = target: T2, ELK1 (Homo sapiens, UniProt P19419 1-428); details: protein: recombinant; tags: N-terminal GST; dsDNA, one strand shown
T2 sequence: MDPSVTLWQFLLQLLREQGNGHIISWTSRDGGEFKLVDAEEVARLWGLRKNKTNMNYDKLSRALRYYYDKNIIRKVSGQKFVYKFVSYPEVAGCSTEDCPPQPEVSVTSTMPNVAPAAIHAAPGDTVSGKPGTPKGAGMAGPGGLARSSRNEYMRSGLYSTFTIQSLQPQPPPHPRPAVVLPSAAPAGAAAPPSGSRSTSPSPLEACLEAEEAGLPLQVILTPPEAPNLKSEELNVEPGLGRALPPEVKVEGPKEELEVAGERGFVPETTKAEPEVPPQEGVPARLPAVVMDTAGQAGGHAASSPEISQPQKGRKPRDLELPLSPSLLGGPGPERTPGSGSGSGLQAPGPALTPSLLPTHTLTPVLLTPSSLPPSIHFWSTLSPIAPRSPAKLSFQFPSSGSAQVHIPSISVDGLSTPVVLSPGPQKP
Procedure, shortened: as §1

[3] = target: T3, GABPA (Homo sapiens, UniProt Q06546 1-454); details: protein: recombinant; tags: N-terminal GST; dsDNA, one strand shown
T3 sequence: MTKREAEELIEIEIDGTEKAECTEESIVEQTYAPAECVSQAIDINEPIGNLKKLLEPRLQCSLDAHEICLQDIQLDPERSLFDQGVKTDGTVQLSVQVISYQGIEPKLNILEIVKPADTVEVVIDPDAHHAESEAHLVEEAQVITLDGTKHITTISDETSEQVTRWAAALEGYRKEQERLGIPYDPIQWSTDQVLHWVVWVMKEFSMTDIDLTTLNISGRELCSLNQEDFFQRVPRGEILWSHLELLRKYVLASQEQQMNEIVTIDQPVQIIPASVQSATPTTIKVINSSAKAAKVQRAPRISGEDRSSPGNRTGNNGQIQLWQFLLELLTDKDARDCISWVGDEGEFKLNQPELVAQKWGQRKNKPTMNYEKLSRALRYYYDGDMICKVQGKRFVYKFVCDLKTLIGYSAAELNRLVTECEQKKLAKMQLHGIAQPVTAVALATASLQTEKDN
Procedure, shortened: as §1

[4] = target: T4, ERG (Homo sapiens, UniProt P11308 1-479); details: protein: recombinant; tags: N-terminal GST; dsDNA, one strand shown
T4 sequence: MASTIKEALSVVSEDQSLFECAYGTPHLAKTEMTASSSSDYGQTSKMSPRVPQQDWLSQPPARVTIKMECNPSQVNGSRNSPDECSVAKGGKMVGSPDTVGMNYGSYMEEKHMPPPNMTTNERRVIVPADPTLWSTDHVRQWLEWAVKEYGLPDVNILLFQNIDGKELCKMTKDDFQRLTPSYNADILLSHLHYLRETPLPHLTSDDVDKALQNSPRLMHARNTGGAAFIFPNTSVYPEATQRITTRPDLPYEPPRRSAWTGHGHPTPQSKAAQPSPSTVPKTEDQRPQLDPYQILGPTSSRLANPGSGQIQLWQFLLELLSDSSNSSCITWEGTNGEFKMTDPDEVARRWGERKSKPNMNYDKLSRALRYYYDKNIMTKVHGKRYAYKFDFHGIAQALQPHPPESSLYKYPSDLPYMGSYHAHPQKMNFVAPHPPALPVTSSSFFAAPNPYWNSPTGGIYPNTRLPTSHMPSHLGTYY
Procedure, shortened: as §1

[5] = target: ELF1 (Homo sapiens, UniProt P32519 1-619); details: protein: recombinant; tags: N-terminal GST; dsDNA, one strand shown
Sequence of ELF1 (P32519 whole entry): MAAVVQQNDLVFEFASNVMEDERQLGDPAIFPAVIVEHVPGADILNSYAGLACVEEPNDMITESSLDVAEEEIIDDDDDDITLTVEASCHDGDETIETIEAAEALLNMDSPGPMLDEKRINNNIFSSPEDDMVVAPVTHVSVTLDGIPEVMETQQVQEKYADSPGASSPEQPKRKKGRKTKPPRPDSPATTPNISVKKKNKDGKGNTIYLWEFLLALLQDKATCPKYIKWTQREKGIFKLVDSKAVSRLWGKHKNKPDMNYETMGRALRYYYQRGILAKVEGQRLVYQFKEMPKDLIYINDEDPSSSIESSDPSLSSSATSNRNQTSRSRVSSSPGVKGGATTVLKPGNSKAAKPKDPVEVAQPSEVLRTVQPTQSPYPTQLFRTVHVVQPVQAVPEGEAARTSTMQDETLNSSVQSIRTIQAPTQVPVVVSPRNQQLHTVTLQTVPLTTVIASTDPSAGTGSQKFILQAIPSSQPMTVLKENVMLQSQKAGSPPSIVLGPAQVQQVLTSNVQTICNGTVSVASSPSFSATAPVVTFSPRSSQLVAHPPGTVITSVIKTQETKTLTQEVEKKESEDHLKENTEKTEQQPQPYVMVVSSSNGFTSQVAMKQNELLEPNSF
Procedure, shortened: as §1

[6] = target: T5, EHF (Homo sapiens, UniProt Q9NZC4 1-300); details: protein: recombinant; tags: N-terminal GST; dsDNA, one strand shown
T5 sequence: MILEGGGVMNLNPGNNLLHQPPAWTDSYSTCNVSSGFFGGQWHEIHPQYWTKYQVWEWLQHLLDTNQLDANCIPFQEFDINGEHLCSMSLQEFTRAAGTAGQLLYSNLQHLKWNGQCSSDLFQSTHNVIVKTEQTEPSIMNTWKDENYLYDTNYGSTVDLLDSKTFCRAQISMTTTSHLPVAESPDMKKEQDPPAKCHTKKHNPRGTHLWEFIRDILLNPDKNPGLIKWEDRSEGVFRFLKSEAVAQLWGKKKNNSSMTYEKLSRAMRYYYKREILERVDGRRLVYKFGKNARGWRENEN
Procedure, shortened: as §1

[7] = target: SPI1 (Homo sapiens, UniProt P17947 1-270); details: protein: recombinant; tags: N-terminal GST; dsDNA, one strand shown
Procedure, shortened: as §1

[8] = target: SPIB (Homo sapiens, UniProt Q01892 1-262); details: protein: recombinant; tags: N-terminal GST; dsDNA, one strand shown
Sequence of SPIB (Q01892 whole entry): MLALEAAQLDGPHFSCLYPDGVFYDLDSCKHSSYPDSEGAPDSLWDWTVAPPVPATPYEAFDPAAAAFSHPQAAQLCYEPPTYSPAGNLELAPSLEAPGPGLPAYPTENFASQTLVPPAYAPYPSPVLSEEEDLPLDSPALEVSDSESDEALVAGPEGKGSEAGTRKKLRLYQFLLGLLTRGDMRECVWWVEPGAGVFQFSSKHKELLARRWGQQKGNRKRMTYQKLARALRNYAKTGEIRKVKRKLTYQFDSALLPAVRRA
Procedure, shortened: as §1

[9] = target: T6, FEV (Homo sapiens, UniProt Q99581 1-238); details: protein: recombinant; tags: N-terminal GST; dsDNA, one strand shown
T6 sequence: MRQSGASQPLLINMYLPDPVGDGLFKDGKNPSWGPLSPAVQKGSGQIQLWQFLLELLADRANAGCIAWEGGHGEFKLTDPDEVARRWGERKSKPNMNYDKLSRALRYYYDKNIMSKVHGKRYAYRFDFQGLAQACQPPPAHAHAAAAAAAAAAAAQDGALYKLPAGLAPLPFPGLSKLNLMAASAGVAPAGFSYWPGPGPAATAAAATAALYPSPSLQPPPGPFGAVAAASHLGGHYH
Procedure, shortened: as §1

[10] = target: ETV5 (Homo sapiens, UniProt P41161 1-510); details: protein: recombinant; tags: N-terminal GST; dsDNA, one strand shown
Sequence of ETV5 (P41161 whole entry): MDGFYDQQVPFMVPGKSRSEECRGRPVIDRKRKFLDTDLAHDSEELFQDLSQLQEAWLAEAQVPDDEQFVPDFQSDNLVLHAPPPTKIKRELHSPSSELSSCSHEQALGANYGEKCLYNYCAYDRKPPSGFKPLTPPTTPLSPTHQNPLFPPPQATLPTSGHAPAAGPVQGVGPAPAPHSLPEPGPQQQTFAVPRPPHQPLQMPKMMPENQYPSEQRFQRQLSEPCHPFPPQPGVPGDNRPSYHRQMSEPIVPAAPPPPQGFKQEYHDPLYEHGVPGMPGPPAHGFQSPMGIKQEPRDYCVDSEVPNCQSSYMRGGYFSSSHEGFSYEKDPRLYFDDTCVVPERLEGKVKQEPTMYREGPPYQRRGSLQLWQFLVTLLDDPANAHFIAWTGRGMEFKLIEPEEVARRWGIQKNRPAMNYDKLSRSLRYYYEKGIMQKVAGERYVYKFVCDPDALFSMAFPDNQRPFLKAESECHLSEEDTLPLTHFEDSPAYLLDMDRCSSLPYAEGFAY
Procedure, shortened: as §1

[11] = target: HSF1 (Homo sapiens, UniProt Q00613 1-529); details: protein: recombinant; tags: N-terminal GST; chain copies: 3; dsDNA, one strand shown
Sequence of HSF1 (Q00613 whole entry): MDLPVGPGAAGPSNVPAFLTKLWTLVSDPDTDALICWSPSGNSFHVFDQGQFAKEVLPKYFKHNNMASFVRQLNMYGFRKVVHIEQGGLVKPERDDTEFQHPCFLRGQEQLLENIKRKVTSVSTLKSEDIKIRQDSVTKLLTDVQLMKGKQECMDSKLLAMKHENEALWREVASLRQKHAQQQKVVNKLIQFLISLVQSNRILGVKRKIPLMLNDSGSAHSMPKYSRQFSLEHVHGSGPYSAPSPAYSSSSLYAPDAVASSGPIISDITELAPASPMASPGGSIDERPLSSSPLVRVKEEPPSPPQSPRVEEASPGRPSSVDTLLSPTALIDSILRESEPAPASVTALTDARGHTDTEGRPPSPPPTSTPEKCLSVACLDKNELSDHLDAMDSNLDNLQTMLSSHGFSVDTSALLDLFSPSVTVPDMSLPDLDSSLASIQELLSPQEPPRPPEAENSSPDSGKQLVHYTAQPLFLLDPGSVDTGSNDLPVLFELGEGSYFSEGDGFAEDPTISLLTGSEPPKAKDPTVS
Procedure, shortened: as §1

[12] = target: T7, SPIC (Homo sapiens, UniProt Q8N5J4 1-248); details: protein: recombinant; tags: N-terminal GST; dsDNA, one strand shown
T7 sequence: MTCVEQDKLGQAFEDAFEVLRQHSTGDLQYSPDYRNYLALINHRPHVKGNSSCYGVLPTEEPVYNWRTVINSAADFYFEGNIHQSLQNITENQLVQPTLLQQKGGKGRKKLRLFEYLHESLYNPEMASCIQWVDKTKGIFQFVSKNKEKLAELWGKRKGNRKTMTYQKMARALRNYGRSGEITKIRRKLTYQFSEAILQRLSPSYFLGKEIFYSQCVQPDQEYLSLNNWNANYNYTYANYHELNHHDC
Procedure, shortened: as §1

[13] = target: ELF4 (Homo sapiens, UniProt Q99607 1-663); details: protein: recombinant; tags: N-terminal GST; dsDNA, one strand shown
Sequence of ELF4 (Q99607 whole entry): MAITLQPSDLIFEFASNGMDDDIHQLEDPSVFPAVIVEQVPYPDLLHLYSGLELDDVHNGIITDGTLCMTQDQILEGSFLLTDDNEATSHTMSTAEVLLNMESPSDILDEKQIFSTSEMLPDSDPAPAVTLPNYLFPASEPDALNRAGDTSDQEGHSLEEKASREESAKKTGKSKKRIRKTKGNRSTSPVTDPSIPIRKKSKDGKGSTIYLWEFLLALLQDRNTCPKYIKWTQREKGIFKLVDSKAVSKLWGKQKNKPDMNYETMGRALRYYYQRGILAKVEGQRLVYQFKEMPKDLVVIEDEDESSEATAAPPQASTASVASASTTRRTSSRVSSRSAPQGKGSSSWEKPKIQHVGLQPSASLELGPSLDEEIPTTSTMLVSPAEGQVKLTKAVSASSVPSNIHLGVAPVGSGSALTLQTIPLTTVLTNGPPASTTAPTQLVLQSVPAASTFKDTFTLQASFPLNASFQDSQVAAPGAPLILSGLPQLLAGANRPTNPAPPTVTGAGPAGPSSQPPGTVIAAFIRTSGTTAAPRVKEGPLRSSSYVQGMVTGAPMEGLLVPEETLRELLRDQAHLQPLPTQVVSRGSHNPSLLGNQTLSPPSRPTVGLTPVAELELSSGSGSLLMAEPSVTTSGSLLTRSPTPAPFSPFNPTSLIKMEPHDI
Procedure, shortened: as §1

[14] = target: T8, ELK4 (Homo sapiens, UniProt P28324-2 1-405); details: protein: recombinant; tags: N-terminal GST; dsDNA, one strand shown
T8 sequence: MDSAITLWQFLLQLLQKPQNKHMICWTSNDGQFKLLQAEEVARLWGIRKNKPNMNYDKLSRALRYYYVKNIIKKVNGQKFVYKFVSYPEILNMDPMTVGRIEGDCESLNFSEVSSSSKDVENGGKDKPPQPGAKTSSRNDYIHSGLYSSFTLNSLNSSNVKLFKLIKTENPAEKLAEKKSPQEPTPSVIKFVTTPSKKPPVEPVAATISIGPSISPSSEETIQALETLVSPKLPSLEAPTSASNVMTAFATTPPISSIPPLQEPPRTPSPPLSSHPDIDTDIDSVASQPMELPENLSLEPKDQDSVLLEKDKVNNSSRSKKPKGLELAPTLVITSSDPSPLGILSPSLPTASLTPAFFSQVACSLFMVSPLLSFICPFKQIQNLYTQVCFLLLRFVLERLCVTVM
Procedure, shortened: as §1

[15] = target: T9, ETV2 (Homo sapiens, UniProt O00321 1-342); details: protein: recombinant; tags: N-terminal GST; dsDNA, one strand shown
T9 sequence: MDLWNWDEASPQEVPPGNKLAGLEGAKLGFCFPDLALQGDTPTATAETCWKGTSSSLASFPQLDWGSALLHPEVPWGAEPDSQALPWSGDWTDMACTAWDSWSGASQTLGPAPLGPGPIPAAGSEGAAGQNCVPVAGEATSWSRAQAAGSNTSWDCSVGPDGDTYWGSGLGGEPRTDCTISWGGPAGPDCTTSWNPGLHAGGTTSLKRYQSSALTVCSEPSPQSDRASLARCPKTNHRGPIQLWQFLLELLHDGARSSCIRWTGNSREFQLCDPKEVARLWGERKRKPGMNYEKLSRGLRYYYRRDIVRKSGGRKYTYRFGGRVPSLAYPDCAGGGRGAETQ
Procedure, shortened: as §1

[16] = target: T10, ELF3 (Homo sapiens, UniProt P78545 1-371); details: protein: recombinant; tags: N-terminal GST; dsDNA, one strand shown
T10 sequence: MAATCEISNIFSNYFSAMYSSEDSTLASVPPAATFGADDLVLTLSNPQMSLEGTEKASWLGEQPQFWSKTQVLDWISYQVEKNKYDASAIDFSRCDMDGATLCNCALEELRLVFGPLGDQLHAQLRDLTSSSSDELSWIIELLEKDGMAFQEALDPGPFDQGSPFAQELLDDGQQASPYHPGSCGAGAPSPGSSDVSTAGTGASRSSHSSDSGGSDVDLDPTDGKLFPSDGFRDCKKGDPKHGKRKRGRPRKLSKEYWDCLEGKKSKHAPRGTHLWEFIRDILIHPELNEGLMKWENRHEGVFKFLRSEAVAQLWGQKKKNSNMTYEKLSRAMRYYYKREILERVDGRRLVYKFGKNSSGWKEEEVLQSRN
Procedure, shortened: as §1

[17] = target: ETV1 (Homo sapiens, UniProt P50549 1-477); details: protein: recombinant; tags: N-terminal GST; dsDNA, one strand shown
Sequence of ETV1 (P50549 whole entry): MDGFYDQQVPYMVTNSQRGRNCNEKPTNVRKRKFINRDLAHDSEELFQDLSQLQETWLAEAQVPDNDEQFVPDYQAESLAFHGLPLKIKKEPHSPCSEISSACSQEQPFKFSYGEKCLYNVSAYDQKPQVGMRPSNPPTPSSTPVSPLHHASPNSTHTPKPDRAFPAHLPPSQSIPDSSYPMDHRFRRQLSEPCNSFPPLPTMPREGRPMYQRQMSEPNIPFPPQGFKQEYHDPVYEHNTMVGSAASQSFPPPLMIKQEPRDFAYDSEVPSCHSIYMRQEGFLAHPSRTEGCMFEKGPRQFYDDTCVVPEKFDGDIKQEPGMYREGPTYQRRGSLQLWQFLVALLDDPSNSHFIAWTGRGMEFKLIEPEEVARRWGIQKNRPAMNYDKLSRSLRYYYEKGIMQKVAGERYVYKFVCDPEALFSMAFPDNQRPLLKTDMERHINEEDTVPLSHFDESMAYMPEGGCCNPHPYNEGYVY
Procedure, shortened: as §1

With ACCTCG the binding signal [1] was 1 fold enrichment (6-mer frequency, TF over GST control), the binding signal [2] was 1.18 fold enrichment (6-mer frequency, TF over GST control) and the binding signal [3] was 1.24 fold enrichment (6-mer frequency, TF over GST control). The binding signal [4] was 1.15 fold enrichment (6-mer frequency, TF over GST control), the binding signal [5] was 1.11 fold enrichment (6-mer frequency, TF over GST control) and the binding signal [6] was 1.16 fold enrichment (6-mer frequency, TF over GST control). For the same sequence, the binding signal [7] was 1.14 fold enrichment (6-mer frequency, TF over GST control), the binding signal [8] was 1.19 fold enrichment (6-mer frequency, TF over GST control) and the binding signal [9] was 1.05 fold enrichment (6-mer frequency, TF over GST control). The binding signal [10] was 1.11 fold enrichment (6-mer frequency, TF over GST control), the binding signal [11] was 1.14 fold enrichment (6-mer frequency, TF over GST control) and the binding signal [12] was 1.17 fold enrichment (6-mer frequency, TF over GST control). For the same sequence, the binding signal [13] was 1.18 fold enrichment (6-mer frequency, TF over GST control), the binding signal [14] was 1.35 fold enrichment (6-mer frequency, TF over GST control) and the binding signal [15] was 1.28 fold enrichment (6-mer frequency, TF over GST control). For the same sequence, the binding signal [16] was 1.23 fold enrichment (6-mer frequency, TF over GST control) and the binding signal [17] was 1.15 fold enrichment (6-mer frequency, TF over GST control).
